Compounds with a hit are over-represented: about 4% of the library has one in this group of screens.
FGF22 binding: binders of human FGF22 protein, primary screen, FGF22 synaptogenesis inhibitor project, biophysical, thermal shift, single point. Fibroblast growth factor 22 (Homo sapiens), Q9HCT0. recombinant FGF22 thermal shift, SYPRO orange fluorescence; percent of sucrose octasulfate shift, DMSO zero. activity (Tm shift, normalised), % at 9.99 µM. 340,000 tested, 1.5% active;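 active = mean Tm shift, scaled 0 neutral to 100 positive control, at about 1.3% or above, every replicate too, limit read from the data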
Target sequence (Q9HCT0 whole entry, looked up): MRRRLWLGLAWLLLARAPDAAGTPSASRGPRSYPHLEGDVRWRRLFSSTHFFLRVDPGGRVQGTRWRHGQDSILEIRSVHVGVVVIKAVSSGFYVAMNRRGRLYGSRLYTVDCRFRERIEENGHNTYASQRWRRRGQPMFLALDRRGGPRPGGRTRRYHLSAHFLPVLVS
DENV2 CPE rescue: inhibitors of DENV2 cytopathic effect, primary screen, cell-based, plate reader, single concentration. 350,000 tested, 1.7% active. DENV2-infected cells, cytopathic effect rescue. CPE inhibition, % at 9.99 µM. AID 651640, 2012; in the data active = CPE inhibition above about 20%, passing the limit was not always enough; tested in BHK-21 cells;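 also: 0% = median of neutral control wells and 100% = median of positive control wells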
ERAP1 inh: human ERAP1 aminopeptidase inhibitors, primary screen, biochemical, single point, plate reader. recombinant ERAP1, Leu-AMC fluorescence, 60 min. inhibition, % at 10.7 µM. 340,000 tested, 0.15% active. AID 652197, 2013. Endoplasmic reticulum aminopeptidase 1 (Homo sapiens), Q9NZ08;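 active = mean replicate inhibition of at least 30%, or all replicates individually reaching that 30% level; inactive = mean below 30% and not every replicate reaching it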;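 also: 0% = neutral control wells and 100% = L-leucinethiol positive control wells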
RAD52 anneal inh: RAD52 DNA annealing inhibitors, primary screen, biochemical, FRET, single point, set 2; DNA repair protein RAD52 homolog (Homo sapiens), P43351; recombinant RAD52 DNA annealing, FRET fluorescence; inhibition, % at 18.7 µM; 360,000 tested, 0.46% active; AID 651710, 2012;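 active = every replicate showing at least 50% inhibition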
Target sequence (P43351 whole entry, looked up): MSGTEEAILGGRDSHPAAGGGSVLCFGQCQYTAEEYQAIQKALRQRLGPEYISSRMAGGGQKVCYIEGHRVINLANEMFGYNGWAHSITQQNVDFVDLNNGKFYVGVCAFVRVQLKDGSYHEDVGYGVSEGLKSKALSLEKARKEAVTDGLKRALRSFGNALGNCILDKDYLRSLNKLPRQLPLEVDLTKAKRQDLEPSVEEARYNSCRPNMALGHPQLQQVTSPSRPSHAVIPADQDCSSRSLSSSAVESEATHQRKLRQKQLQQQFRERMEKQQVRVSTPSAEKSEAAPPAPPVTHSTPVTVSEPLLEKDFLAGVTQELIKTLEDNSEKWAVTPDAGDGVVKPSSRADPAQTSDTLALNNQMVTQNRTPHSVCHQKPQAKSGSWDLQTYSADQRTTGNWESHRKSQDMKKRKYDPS
MLL AF4-AF9 inh: inhibitors of AF4 peptide binding to AF9, primary screen, biochemical, AlphaScreen, biotin-AF4 peptide, FLAG-AF9, single point | Protein AF-9 (Homo sapiens), P42568 | inhibition, % at 10 µM | 350,000 tested, 0.47% active | AID 651704, 2012;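 active = every replicate reaching a set inhibition limit, whatever the replicate mean, cut at about 25% in these data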;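 also: 0% = plate neutral control median and 100% = total signal loss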
* marks the source's active call; other numbers are inactive results; ? = inconclusive; · = no result shown; ! = not confirmed by another sample.

SMILES	FGF22 binding	DENV2 CPE rescue	ERAP1 inh	RAD52 anneal inh	MLL AF4-AF9 inh
CC(C)CNC(=O)C1(C)CCCN1C(=O)c1cncc(Br)c1 (stereo not drawn)	0	26*	-3	-6	-3
COc1cccc(C(=O)Nc2ccc3c(c2)C(=O)N(C)[C@H]2CC[C@H](CC(=O)NCc4ccccc4F)O[C@H]2CO3)c1	·	·	·	·	0
Cc1ccc(S(=O)(=O)N(C)C[C@H]2OCCCC[C@@H](C)Oc3ccc(NS(=O)(=O)c4ccc(Cl)cc4)cc3C(=O)N([C@H](C)CO)C[C@@H]2C)cc1	0	-3	-1	6	-3
COc1ccc(OCC(O)CN(CCO)CC(O)Cn2ccc3ccccc32)cc1 (stereo not drawn)	43*	12	0	-9	1
O=[N+]([O-])c1cccc(C=Nc2cc3c(cc2Br)OCCO3)c1	0	44*	1	-3	0
O=C(Nc1nccs1)c1ccccn1	43*	7	2	-11	0
CC(C)NC(=O)Nc1ccc2c(c1)C(=O)N([C@@H](C)CO)C[C@H](C)[C@H](CN(C)Cc1ccc(C(=O)O)cc1)OCCCC[C@@H](C)O2	-1	25*	-1	-16	-6
Cn1cc(Cl)c(C(=O)NC(=S)Nc2sc3c(c2C#N)CCCCC3)n1	52*	0	5	-16	-1
C[C@H](CO)N1C[C@H](C)[C@H](CN(C)Cc2cccnc2)Oc2cc(C3=CCCC3)ccc2S1(=O)=O	0	28*	1	11	1
COc1ccc(S(=O)(=O)N(C)C[C@H]2Oc3c(NC(=O)NC4CCCCC4)cccc3C(=O)N([C@H](C)CO)C[C@@H]2C)cc1	0	70*!	2	25	1
C[C@@H]1CN([C@@H](C)CO)C(=O)Cc2cc(NC(=O)C3CC3)ccc2O[C@@H]1CN(C)Cc1ccc(-c2ccccc2)cc1	-1	31*	-2	-11	-3
C=CC[n+]1c(-c2ccc(Cl)cc2Cl)csc1Nc1c(C)n(C)n(-c2ccccc2)c1=O	0	?	-2	-3	19
CN(C)C(CNC(=O)c1cccs1)c1ccco1 (stereo not drawn)	0	35*	-5	-2	-2
C[C@@H]1CN([C@@H](C)CO)C(=O)c2cc(-c3cccnc3)cnc2O[C@@H]1CN(C)Cc1ccc(-c2ccccc2)cc1	0	37*	-2	-7	4
C=CCN1Cc2ccccc2[C@H]2OC(c3ccc(OCCCO)cc3)=N[C@@]2(CCS(=O)(=O)c2ccccc2)C1=O	0	-1	-3	-25	-4
CC(C)NC(=O)N[C@H]1CC[C@@H](CCNS(=O)(=O)c2ccc(F)cc2)O[C@H]1CO	0	4	1	-12	-3
C/C=C/c1cnc2c(c1)C(=O)N([C@H](C)CO)C[C@@H](C)[C@H](CN(C)Cc1ccc(F)cc1)O2	0	?	5	5	-2
O=C(Nc1ccc(N2CCN(C(=O)c3ccccc3)CC2)cc1)c1cccnc1	0	7	0	-16	-1
COCC(=O)N(C)C[C@H]1Oc2cc(-c3ccc(C)cc3)ccc2S(=O)(=O)N([C@H](C)CO)C[C@@H]1C	0	5	-1	-5	-2
O=S(=O)(c1ccc(F)cc1)N1CCCCN2[C@@H](CO)[C@H](c3ccc(-c4ccccc4F)cc3)[C@@H]2C1	0	-3	0	59*	0
COc1ccc(COC[C@]23N=C4Sc5ccc([N+](=O)[O-])cc5C(=O)N4[C@H](c4ccccc4O2)[C@H]3CO[Si](C)(C)C(C)(C)C)cc1	0	4	4	2	-3
O=C(O)c1cc(N2CCCCC2)nc2ccccc12	43*	0	0	-8	0
CCCNC(=O)N(C)C[C@@H]1Oc2cc(C3=CCCCC3)ccc2S(=O)(=O)N([C@H](C)CO)C[C@H]1C	0	47*	4	-6	4
CC(=O)c1cccc(NC(=O)C2CCCN2S(=O)(=O)c2ccccc2C(F)(F)F)c1 (stereo not drawn)	0	?	-1	-44	0
C[C@@H]1CN([C@@H](C)CO)C(=O)Cc2cc(NC(=O)NC3CCCCC3)ccc2O[C@H]1CN(C)C	0	17	2	-12	-1
SMILES	FGF22 binding	DENV2 CPE rescue	ERAP1 inh	RAD52 anneal inh	MLL AF4-AF9 inh
CCCN1C[C@H](C)[C@H](OC)CN(C)C(=O)c2ccc(NC(=O)c3ccccc3)cc2OC[C@@H]1C	0	0	2	-4	-3
O=S(=O)(NC[C@H]1CC[C@@H]2[C@@H](CN2Cc2cccc(-c3ccccn3)c2)O1)c1ccccc1	·	-6	1	-7	-1
CN(C)C(=O)c1ccc(-c2ccc3c(c2)[C@@H]2[C@@H](CCN2C(=O)C2CCCC2)[C@@H](CO)N3C)cc1	0	65*	2	15	4
CCN(CC)c1ccc(NC(=O)Nc2ccccc2)cc1	0	-5	-3	-5	25*
C[C@@H]1CN([C@@H](C)CO)C(=O)c2cc(NS(=O)(=O)c3cn(C)cn3)ccc2O[C@H]1CN(C)S(=O)(=O)c1cccs1	0	-1	0	-6	-1
COc1ccccc1C=NN=C(N)C(N)=NN=Cc1ccccc1OC	0	-9	-4	-16	-6
COc1ccc(NC(=O)Nc2ccc3c(c2)C(=O)N([C@H](C)CO)C[C@@H](C)[C@H](CN(C)C(=O)Cc2ccccc2)OCCCC[C@@H](C)O3)cc1	0	30*	2	-2	4
CCCCNC(=O)C1(C)CCN1C(=O)c1cncc(Br)c1 (stereo not drawn)	0	86*	0	-21	-3
O=C(C1=C[C@H](c2csc3ccccc23)C[C@H](OCCCCO)O1)N1CCCCCCC1	1	-7	4	-28	-1
O=C(C1CCCC1)N1CC[C@@H]2[C@H](CO)Nc3ccc(-c4cccc(F)c4)cc3[C@@H]21	·	-6	1	-127	8
O=S(=O)(c1ccccc1)N1CCCCN2[C@H](C1)[C@H](c1ccc(-c3ccccc3F)cc1)[C@@H]2CO	0	-9	0	-3	1
Cc1oc2c(CN3CCCC3)c(O)ccc2c(=O)c1-c1ccc(Br)cc1	0	2	-2	-7	3
CC=Cc1ccc2n(c1=O)C[C@H]1[C@H](CO)[C@@H](C(=O)N(C)C)[C@@H]2N1CC1CCCC1 (mixture of isomers)	·	2	-6	-7	-10
CCCC#Cc1ccc([C@@H]2[C@@H](CO)N3CCCCN(Cc4cncnc4)C[C@H]23)cc1	0	·	·	-4	·
COc1ccc(S(=O)(=O)N(C)C[C@H]2OCCCC[C@@H](C)Oc3ccc(NS(C)(=O)=O)cc3C(=O)N([C@@H](C)CO)C[C@@H]2C)cc1	0	22*	0	-2	2
